Compounds with a hit are over-represented: about 10% of the library has one in this group of screens.
MCF10A rerep – A quantitative high throughput screen for small molecules that induce DNA re-replication in MCF 10a normal breast cells | MCF 10A DNA re-replication, Hoechst nuclear intensity, 48 h | Potency, µM (doses to about 46.1 µM), inactives show top-dose activity, positive = re-replication, actives largely listed as activators | actives 2.9% (n = 350,000) | AID 624296, 2012; note: % of control where 0% means no effect; nearly all actives have a fitted effect of over 50% in size
RORgamma inh – qHTS for inhibitors of ROR gamma transcriptional activity; Potency, µM (doses to about 53.6 µM), for the others: at the top dose activity change, negative = inhibition, most hits filed as inhibitors; actives 5.4% (n = 310,000); Drosophila S2 Gal4-RORgamma UAS-luciferase reporter, 20 h; AID 2551, 2010; note: % is set by controls: 0 for no effect and ±100 for the full control effect; nearly all actives have a fitted effect of over 60% in size
Target sequence (P51450 whole entry, looked up, the tested form may be a part): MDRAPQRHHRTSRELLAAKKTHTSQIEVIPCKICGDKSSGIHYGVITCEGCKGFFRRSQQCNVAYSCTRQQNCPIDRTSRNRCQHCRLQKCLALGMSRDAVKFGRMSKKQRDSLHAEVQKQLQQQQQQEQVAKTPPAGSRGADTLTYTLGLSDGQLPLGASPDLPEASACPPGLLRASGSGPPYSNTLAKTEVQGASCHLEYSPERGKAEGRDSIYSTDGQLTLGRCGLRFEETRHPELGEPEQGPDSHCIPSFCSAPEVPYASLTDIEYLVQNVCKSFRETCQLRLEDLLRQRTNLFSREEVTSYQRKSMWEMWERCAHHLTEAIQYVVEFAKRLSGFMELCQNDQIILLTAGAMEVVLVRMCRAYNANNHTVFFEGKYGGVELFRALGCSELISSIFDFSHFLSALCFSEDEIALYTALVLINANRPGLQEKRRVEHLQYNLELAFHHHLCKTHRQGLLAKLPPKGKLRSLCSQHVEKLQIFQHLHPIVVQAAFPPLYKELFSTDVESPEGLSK
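Read-out: Photinus luciferase luminescence; inhibitors lower reporter signal. Insect Schneider cells with Gal4-ROR gamma fusion under metallothionein promoter, UAS reporter; 700 uM final copper sulfate induction, 20 hr, ambient temperature.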
ELG1 DNA repair – qHTS screen for small molecules that inhibit ELG1-dependent DNA repair in human embryonic kidney (HEK293T) cells expressing luciferase-tagged ELG1; HEK293T ELG1-luciferase reporter, luminescence, 16 h; DNA damage induced by 5-fluorouridine; actives 2.3% (n = 330,000); Potency, µM (top dose mostly 46.1 µM), for inactives: top-dose activity change, negative = inhibition, hits mostly inhibitors; AID 504467, 2011; note: % is set by controls: 0 for no effect and ±100 for the full control effect; nearly all actives have a fitted effect of over 55% in size
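In this reporter screen, reduction of luminescence relative to DMSO vehicle indicated activity. Compounds and 5-fluorouridine were added together to 2,000 cells per well, incubated for 16 hr at 37 °C, then developed with ONE-Glo.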
Gal4-VP16 FLuc – VP16 counterscreen qHTS for inhibitors of ROR gamma transcriptional activity; Drosophila S2 Gal4-VP16 UAS-luciferase, luminescence, 20 h; AID 2546, 2010; Potency, µM (titrated, usually from 53.6 µM), for inactives: top-dose activity, negative = inhibition, hits mostly inhibitors; actives 3.5% (n = 310,000);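 note: Gal4-VP16 expression switched on by copper sulfate through the metallothionein promoter; % is set by controls: 0 for no effect and ±100 for the full control effect; nearly all actives have a fitted effect of over 50% in size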
SW480 rereplic – A quantitative high throughput screen for small molecules that induce DNA re-replication in SW480 colon adenocarcinoma cells; SW480 DNA re-replication, Hoechst DNA content imaging, 48 h; Potency, µM (titrated, usually from 46.1 µM), without a hit: at the top dose re-replication activation, actives largely listed as activators; actives 1.8% (n = 340,000); AID 624297, 2012; note: % of control where 0% means no effect; nearly all actives have a fitted effect of over 55% in size
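250 cells/well; 23 nL cpd via pin tool; 48 hr, 37 C, 5% CO2; Hoechst 40 min; imager read of total nuclear intensity, ex 405/em 500-530 nm.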
The depositor's hits bear a star; ? = inconclusive; . = no result given; [ ] = another dose, or the depositor's remark. Calls come from the whole dose curve; as a rule, active = well fitted curve in the direction sought with a large enough effect; inconclusive = small, poorly fitted or top-dose-only effect, or another doubt; inactive = no such curve, though single readings can be large; an effect the other way counts as inactive or inconclusive. Potency is the fitted concentration of half-maximal effect.

SMILES	MCF10A rerep	RORgamma inh	ELG1 DNA repair	Gal4-VP16 FLuc	SW480 rereplic
Cc1cccc(Nc2nc(N3CCCCC3)nc(N3CCCCC3)n2)c1	30%	33%	-14%	-9%	9%
COc1ccc(NC(=O)CSc2nnnn2C2CC2)cc1S(=O)(=O)N1CCOCC1	3%	.	-4%	.	11%
COc1ccc2nc(NC(=O)c3ccccc3C(=O)O)sc2c1	16%	-4%	0%	-9%	25%
O=C(Nc1nc2ccc(F)cc2s1)C1CCN(S(=O)(=O)c2cc([N+](=O)[O-])ccc2Cl)CC1	?	?	?	5µM*	?
COc1ccc(CN2CSC(=S)N(Cc3ccccc3)C2)cc1	?	?	-3%	10µM*	?
COc1ccccc1N1C(=O)c2ccccc2NC1c1ccc(O)cc1 (stereo unspecified)	5%	-7%	?	9%	-10%
S=c1[nH]nc(-c2ccc(Cl)cc2)n1-c1ccc(Cl)cc1	9%	7.1µM*	6%	7.1µM*	0%
Cc1cc(C(=O)NNS(=O)(=O)c2ccc(C(C)(C)C)cc2)nn1C(C)(C)C	1%	-6%	-4%	-2%	-5%
CC1CN(C(=S)Nc2ccccc2)CC(C)O1 (stereo unspecified)	0%	-31%	-2%	-18%	-1%
O=C(C1=C[C@@H](c2ccc3c(c2)OCO3)C[C@@H](OCCCCO)O1)N1CCN(Cc2ccc3c(c2)OCO3)CC1	?	2%	0%	-7%	-12%[9.22 µM]
ClC1(CNc2ccccc2)CCN(Cc2ccccc2)CC1	19%	.	.	.	2%
NC(C(=O)O)C(O)c1ccc(O)c(O)c1 (stereo unspecified)	8%	-7%[10 µM]	.	2%	-6%
Cc1ccc(S(=O)(=O)/N=C(/Nc2cccc3ccccc23)c2ccc(F)cc2)cc1	17%	-6%	-22%	-3%	?
CN1CCN(C(=O)Nc2cccc(-c3ccccc3)c2)CC1	?	4%	-5%	3%	16µM*
COc1cc(C2CC(=O)c3cnc(NC(=O)c4ccco4)nc3C2)cc(OC)c1OC (stereo unspecified)	-2%	-10%	7%	-1%	-7%
O=C(Nc1ccc(F)c(F)c1)c1cc(S(=O)(=O)N2CCN(c3ccccn3)CC2)ccc1F	4%	31%	16µM*	-5%	-1%
O=C(NCC(=O)N1CC=C(c2ccccc2)CC1)c1ccc(OC(F)F)cc1	8.2µM*	.	?	.	?
COc1ccc(Cc2nnc(N/N=C/c3ccc(O)cc3)[nH]c2=O)cc1OC	8.2µM*	2.2µM*	5.8µM*	4µM*	?
Cc1ccc2nc(NC(=O)C3CCN(S(=O)(=O)c4cccc5nsnc45)CC3)sc2c1	22%	?	16µM*	-2%	-12%
N#CCCn1cc(/C=N/O)c(-c2ccccc2)n1	2%	-15%	23µM*	-9%	1%
O=C(Nc1ccc(N2CCN(C(=O)c3cccs3)CC2)cc1)c1ccc(F)cc1	0%	21%	18µM*	4%	-11%
CN1CCN(C(=O)c2cc(COc3c(F)cccc3F)on2)CC1c1ccccc1 (stereo unspecified)	23%	7.1µM*	?	7.1µM*	15%
C[C@H](C(=O)CC(=O)OC(C)(C)C)[C@H](O)c1ccccc1	6%	?	-24%	3%	-4%[9.22 µM]
CC(C)n1c(-c2ccc(N(C)C)cc2)nc2ccccc21	5%	4µM*	?	20µM*	-5%
COc1cc([C@@H]2Oc3cc([C@H]4Oc5cc(O)cc(O)c5C(=O)[C@H]4O)ccc3O[C@H]2CO)ccc1O	.	1%	.	-5%	.
SMILES	MCF10A rerep	RORgamma inh	ELG1 DNA repair	Gal4-VP16 FLuc	SW480 rereplic
CC1(C)OC(=O)C=C[C@]2(C)[C@H]3CC[C@@]4(C)[C@H](c5ccoc5)OC(=O)[C@H]5O[C@]54[C@]3(C)C(=O)C[C@@H]12	-5%	.	?	.	-4%
c1ccc(C(Cc2nc(-c3ccncc3)no2)c2ccccc2)cc1	4%	?	-5%	10µM*	-1%
OCCNc1nc(Nc2cccc(O)c2)nc2ccccc12	-4%	-22%	?	-13%	-24%
CS(=O)(=O)c1ccc(Cl)c(NC(=O)COC(=O)c2ccc(F)cc2Cl)c1	-1%	5%	7%	-15%	-12%
CC1CN(C(=S)Nc2ccccc2)N(c2ccccc2)C1 (stereo unspecified)	0%	11µM*	?	-12%	12%
Cc1ccc(S(=O)(=O)Nc2ccc(Br)cc2C(NCC(=O)O)c2ccccc2)cc1 (stereo unspecified)	?	4%	5%	-10%	22%
O=C(COc1ccccc1-c1ccccc1)NN=C1CCCC1	?	-8%	?	-25%	?
CC(C)Cn1nc(NC(=O)c2ccco2)c2cc3ccccc3nc21	?	0%	?	-7%	16µM*
Nc1c(C(=O)NCCN2CCOCC2)c2nc3ccccc3nc2n1CCc1ccccc1F	4%	-29%	?	?	-1%
COc1ccc(C(C(=O)NCCC(C)C)N(CCO)C(=O)c2snc(C(N)=O)c2N)cc1 (stereo unspecified)	26%	-21%	?	-5%	36%
Cc1ccc(C(=O)O)cc1NC(=O)c1ccc2c(c1)C(=O)N(c1ccc([N+](=O)[O-])cc1)C2=O	6%	-7%	-2%	-2%	7%
O=[N+]([O-])c1ccccc1/C=C/C=N/n1c(-c2ccco2)n[nH]c1=S	?	8.9µM*	13%	6%	12%
O=C(Nc1ccc2oc(-c3ccccc3)nc2c1)c1ccc2c(c1)OCCO2	21µM*	29%	?	4%	?
c1ccc(-n2nnc3c(N4CCOCC4)ncnc32)cc1	?	8.9µM*	?	?	-9%
CCc1ccccc1NC(=O)CCCSc1nc2ccccc2s1	2%	?	1%	?	-3%
N#CCSc1nc2ccccc2c(=O)n1CCCC(=O)NCC1CCCO1 (stereo unspecified)	-3%	26%	2%	5%	6%[1.84 µM]
Cc1ccc(/C=N/Nc2nncn2N)cc1	?	?	-2%	13µM*	?
O=C(CN(Cc1ccccc1Cl)C(=O)c1csnn1)NCc1ccc2c(c1)OCO2	?	20%	-5%	3%	-1%
CC(=O)N1CCN(c2ccccc2NC(=O)c2cccs2)CC1	-4%	-31%	7%	3%	-5%
CSc1nc(N(CCO)CCO)c2sc3nc(-c4ccco4)c4c(c3c2n1)CCC4	15µM*	0%[0.365 µM]	?	.	?
CC(C)N1CCN(C(=O)c2ccc([N+](=O)[O-])cc2)CC1	-3%	.	.	.	-15%
COc1ccc(CN(C)C(C)C(=O)Nc2ccc(S(=O)(=O)N3CCCCC3)cc2)c(OC)c1 (stereo unspecified)	18µM*	.	?	.	?
CN1CCN(C(=O)c2cc(COc3ccc(F)cc3Cl)on2)CC1c1ccccc1 (stereo unspecified)	21µM*	?	-4%	-17%	?
